From the supplement of paper PMC9177965
Where “and” joins values, the source holds several entries; their conditions need not be identical. Identical values can stand only once.

These compounds were tested on HT29 sg-Ctrl (RNF43 wildtype) (assay: cell viability activity relative to DMSO (negative = inhibition); higher = more viable cells (less growth inhibition)). Conditions: 5 µM; 96 h.
Procedure: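 Broad Repurposing Library primary screen at a single dose of 5 uM. HT29 sg-Ctrl and HT29 RNF43 G659fs CRISPR-edited isogenic cells were seeded at 2500 cells/well in 384-well plates in duplicate and treated for 96 h. Viability was read by CellTiter-Glo and reported as % activity relative to DMSO, with MG132 as the positive control (negative = growth inhibition).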

Structure (SMILES)	cell viability activity
COc1cccc(Nc2ncnn3ccc(CN4CC[C@@H](N)[C@H](O)C4)c23)c1	-31.4%
CNc1ncc2cc(-c3cc(NC(=O)NCCC(C)(C)C)c(F)cc3C)c(C)nc2n1	-58.9%
COC(=O)C1=C(C)NC(C)=C(C(=O)OCCCN2CCC(c3ccccc3)(c3ccccc3)CC2)[C@@H]1c1cccc([N+](=O)[O-])c1	-91.4%
O=C(CCCCCN1C(=O)c2cccc3cccc(c23)C1=O)NO	-71.7%
CC(C)/N=c1\cc2n(-c3ccc(Cl)cc3)c3ccccc3nc-2cc1Nc1ccc(Cl)cc1	-75.7%
CCN(CC)C(=S)SSC(=S)N(CC)CC	-43.6%
Nc1ccccc1NC(=O)c1ccc(CNC(=O)OCc2cccnc2)cc1	-77.2%
CC(=O)NCC(=O)N1[C@@H]2CC[C@H]1c1ccc(Nc3ncc(C(F)(F)F)c(NC4CCC4)n3)cc12	-44.1%
CC(=O)c1cnc2ccc(-c3cc(Cl)c(O)c(Cl)c3)nc2c1N[C@H]1CC[C@H](CN(C)C)CC1	-91.1%
CC[C@H](CC#N)OC(=O)N[C@@H](C)c1cccc(NC(=O)Nc2ccc(-c3cnco3)c(OC)c2)c1	-55.9%
COC(=O)C1=C(C#N)NC(C)=C(C(=O)OC(C)C)C1c1cccc([N+](=O)[O-])c1 (stereo not drawn)	-65.8%
COc1cccc2c1C(=O)c1c(O)c3c(c(O)c1C2=O)C[C@@](O)(C(=O)CO)C[C@@H]3O[C@H]1C[C@H](N)[C@H](O)[C@H](C)O1	-89.6% and -89.8% and -68.3%
Nc1ncnc2c1nc(Br)n2[C@@H]1O[C@@H]2COP(=O)(O)O[C@H]2[C@H]1O	-6.53%
CC(C)C[C@H](NC(=O)[C@H](CCc1ccccc1)NC(=O)CN1CCOCC1)C(=O)N[C@@H](Cc1ccccc1)C(=O)N[C@@H](CC(C)C)C(=O)[C@@]1(C)CO1	-96.6%
COc1cc(/C=C/C(=O)CC(=O)/C=C/c2ccc(O)c(OC)c2)ccc1O	-84.2%
CN(c1ncccc1CNc1nc(Nc2ccc3c(c2)CC(=O)N3)ncc1C(F)(F)F)S(C)(=O)=O	-83.1%
CN1CCC[C@@H]1Cc1c[nH]c2ccc(CCS(=O)(=O)c3ccccc3)cc12	-27.2%
Cc1cc(OCc2nnc(SC3CCCC3)n2-c2cccnc2)ccc1-c1ccc(S(C)(=O)=O)cc1	-74.8%
Nc1ccn([C@@H]2O[C@H](CO)[C@@H](O)C2(F)F)c(=O)n1	-67.1%

Structure (SMILES)	cell viability activity
CC1=C(C(=O)OC2CCCCC2)C(c2ccc([N+](=O)[O-])cc2)C2=C(CC(C)(C)CC2=O)N1 (stereo not drawn)	-15.6%
O=C(c1cn(Cc2cncn2Cc2ccc(Br)cc2)cc1-c1cccc2ccccc12)N1CCOCC1	-38.5%
CCCCCCCCCCCCCCCC[N+](C)(C)C	-74.2%
Cc1csc(-c2nnc(Nc3ccc(Oc4ncccc4-c4ccnc(N)n4)cc3)c3ccccc23)c1	-46.6%
O=C(c1cccc(Cl)c1F)N1CCN(Cc2cccc(Nc3nccs3)n2)CC1	-25.6%
NC1(c2ccc(-c3nc4ccn5c(=O)[nH]nc5c4cc3-c3ccccc3)cc2)CCC1	-39.4%
CC(C)c1cc(C(C)C)c(-c2csc(N(CCN(C)C)Cc3cccnc3)n2)c(C(C)C)c1	-63.4%
CCN(CC)CCOc1ccc(C(=C(Cl)c2ccccc2)c2ccccc2)cc1	-97.9%
CCOc1cc2ncc(C#N)c(Nc3ccc(F)c(Cl)c3)c2cc1NC(=O)/C=C/CN(C)C	-78.7%
NC(=O)Nc1cc(-c2cccc(F)c2)sc1C(=O)N[C@H]1CCCNC1	-32.6%
C#CCC(Cc1cnc2nc(N)nc(N)c2n1)c1ccc(C(=O)N[C@@H](CCC(=O)O)C(=O)O)cc1 (stereo partly drawn)	-61.7%
CCN(CC)CCOc1ccc(Nc2ncc3cc(-c4c(Cl)cccc4Cl)c(=O)n(C)c3n2)cc1	-80.3%
CCNCCCNCCCCNCCCNCC	-43.8%
CC(NCCC(c1ccccc1)c1ccccc1)c1ccccc1 (stereo not drawn)	-69.7%
CNCCn1c(=O)c2cc(OC)c(OC)cc2c2cnc3cc4c(cc3c21)OCO4	-86.6%
CO[C@@H]1[C@H](N(C)C(=O)c2ccccc2)C[C@H]2O[C@]1(C)n1c3ccccc3c3c4c(c5c6ccccc6n2c5c31)C(=O)NC4	-61.4%
NC1(Cc2ccc(Cl)cc2)CCN(c2ncnc3[nH]ccc23)CC1	-20.8%
O=C(Cc1ccc(-c2ccc(OCCN3CCOCC3)cc2)cn1)NCc1ccccc1	-52%
CCCCC(=O)O[C@H]1CC[C@H]2[C@@H]3CCc4cc(O)ccc4[C@H]3CC[C@]12C	-32.5%
